# From PubChem
# Measles CPE – protection of cells from measles virus; Measles virus-infected cells, CPE protection, absorbance; protection (pct of control), % at 4 µM; hit rate 1.5% among 140,000; AID 841; in the data active means protection mostly above about 24%, no sharp cut-off; inactive means mostly below about 26%
# IL1B NFkB pot – enhances IL-1B driven NFkB nuclear translocation | activation, % at 2 µM | hit rate 0.3% among 94,000 | AID 819 | HUVEC IL-1B NFkB p65 nuclear translocation imaging;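 active means activation above 40%, about the mean plus 3 SD, also judged a hit on visual image review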;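 further: percent activation is computed from the nuclear over cytoplasmic p65 intensity ratio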
# IL1B cytotox – HUVEC cytotoxicity counter-screen, IL-1B stimulated; HUVEC cell count loss, Hoechst imaging; cell count reduction, % at 2 µM; hit rate 0.41% among 94,000; AID 845;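 active means cell count reduction more than 3 SD above the screen-wide mean, cut at about 70% in these data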;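 further: normalized per plate to untreated control cells as the no-loss baseline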
# NFkB transloc inh – blocks IL-1B driven NFkB nuclear translocation in HUVEC cells. HUVEC IL-1B NFkB p65 nuclear translocation imaging. inhibition, % at 2 µM. hit rate 0.43% among 94,000. AID 796;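 active means inhibition above about 30% together with a positive call from visual inspection of the well image, limit read from the data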;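 further: nuclear over cytoplasmic p65 intensity ratio measured by imaging; 0% = IL-1B stimulated DMSO wells and 100% = unstimulated DMSO wells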
# An asterisk follows results filed as active; ? = inconclusive; . = no result given. This is a sample that favours compounds with a hit; in the whole collection about 2.1% have one here.
SMILES,Measles CPE,IL1B NFkB pot,IL1B cytotox,NFkB transloc inh
CN1CC2([N+](=O)[O-])CC=C(Oc3ccccc3)C([N+](=O)[O-])(C1)C2 (stereo not given),30.1*,?,0.6,-41.6
COc1ccc(OC)c(NS(=O)(=O)c2ccc(Cl)nc2)c1,31.5*,.,.,.
Cc1sc(NC(=O)CN2CCOCC2)nc1-c1ccc2c(c1)CCN2S(=O)(=O)c1ccccc1,2.4,16.1,-25.5,-16.1
CCOC(=O)NC(NCc1ccccc1)(C(F)(F)F)C(F)(F)F,43.7*,.,.,.
CCCc1cc(=O)[nH]c(SCC(=O)c2cc(C)n(C(C)COC)c2C)n1 (stereo not given),45.4*,19.8,-37.0,-19.8
c1ccc(CCn2nnnc2CN2CCc3ccccc32)cc1,6.4,2.9,12.3,-2.9
CC(NC(=O)c1ccccc1Cl)C(=O)O (stereo not given),7.2,66.6*,4.9,-66.6
COc1ccc(C)cc1-n1nnnc1SCc1cc(=O)n2cc(C)ccc2n1,18.4,.,.,.
CCCn1c(N)c(C(c2ccc(C(=O)OC)cc2)N2CCN(c3ccccc3)CC2)c(=O)[nH]c1=O (stereo not given),42.1*,31.2,-9.1,-31.2
CCOC(=O)C(Sc1cc(C)nc(N)n1)C(C)=O (stereo not given),5.1,34.0,-15.2,-34.0
COC(=O)c1cc(Br)c(=O)n(Cc2ccco2)c1,37.1*,4.8,6.6,-4.8
O=C(c1ccc(CS(=O)(=O)c2cccc(C(F)(F)F)c2)o1)N1CCN(c2ccccn2)CC1,.,23.8,-5.2,-23.8
CCOC(=O)c1ccccc1NS(=O)(=O)c1ccccc1,6.6,3.2,-26.2,-3.3
Cn1c(=S)n(/N=C/c2ccc3c(c2)OCO3)c2ccccc21,11.5,-0.3,-24.4,0.3
CSc1nc(-c2ccc(Cl)cc2)nn1C(=O)c1ccco1,51.6*,8.8,-14.4,-8.8
N#Cc1c(-c2ccco2)c2c([nH]c1=S)CCCC2,8.5,.,.,.
CCc1c(C)nc(/N=C(/NC(=O)c2ccccc2)Nc2ccccc2OC)[nH]c1=O,.,-54.8,-0.8,54.8*
CC1(C)Cc2c(c(-c3ccccc3Cl)[nH]c(=O)c2C#N)CO1,28.1*,5.2,-12.7,-5.2
CCC(Oc1ccccc1)C(=O)Nc1cc(C)on1 (stereo not given),15.6,33.4,4.8,-33.4
O=C(CSc1ccc(C(F)(F)F)cc1[N+](=O)[O-])Nc1ccccc1,14.2,-8.3,-7.0,8.3
CC(c1ccccc1)C1C(C#N)=C(N)OC2=C1C(=O)CCC2 (stereo not given),3.0,116.0*,-5.6,-116.0
COC(=O)c1ccc2[nH]c(C)c(CN3CCCC3)c(=O)c2c1,48.2*,.,.,.
Cc1ccc(Cn2ccc(NC(=O)c3cc(CC(C)C)on3)n2)cc1,10.7,.,.,.
Cn1c(=O)oc2cc(S(=O)(=O)Nc3ccc4c(c3)OCCO4)ccc21,23.9,-97.7,91.9*,97.7*
COC(=O)c1ccc2nc(C)c(C)nc2c1,12.0,1.5,3.8,-1.5
SMILES,Measles CPE,IL1B NFkB pot,IL1B cytotox,NFkB transloc inh
COc1ccccc1NC(=S)N1CCC(c2nc3cc(C)c(C)cc3[nH]2)CC1,0.5,-55.8,-15.0,55.8*
O=Cc1cc2ccccc2nc1SCc1ccc(Cl)cc1,3.2,5.0,56.5,-5.0
Oc1ccccc1-c1nc(N2CCCC2)c2ccccc2n1,9.3,-5.3,6.6,5.3
Cc1ccc(S(=O)(=O)N(CC(=O)N2CCC(C)CC2)c2cccc(C)c2)cc1,13.6,-13.0,-122.2,13.0
COc1ccc(CNC(=O)CN(CCC(C)C)S(=O)(=O)c2ccc3c(c2)OCCO3)cc1,7.3,.,.,.
Cc1c(C(=O)COC(C)(C)C)[nH]c2ccccc12,36.0,3.7,-61.6,-3.7
COc1ccc(CCNC(=O)COC(=O)c2ccco2)cc1OC,39.0*,14.0,-26.0,-14.0
C=CCN1C(c2ccccc2)=CS/C1=C(/C#N)c1nnc(N2CCOCC2)n1-c1ccccc1,52.4*,.,.,.
N=c1c[n+](N2CCOCC2)[n-]o1,14.4,.,.,.
Cc1ccc(N(CC(=O)NCc2ccc(F)cc2)S(=O)(=O)c2cccs2)cc1,12.1,6.0,-3.7,-6.0
COc1ccc(C)cc1S(=O)(=O)N(CC(=O)NCc1ccc(Cl)cc1)Cc1ccccc1,17.6,24.2,-45.4,-24.2
Cc1oc(-c2cccc(Cl)c2)nc1CN1CCCC(C(=O)NC(C)c2ccc3c(c2)OCCO3)C1 (stereo not given),7.5,.,.,.
Nc1cc(N)nc(SCC(=O)NCC2CCCO2)n1 (stereo not given),31.1*,7.7,-2.2,-7.7
CCOC(=O)c1[nH]c2ccc(OC)cc2c1NC(=S)N1CCN(c2ccccc2)CC1,31.0*,.,.,.
CC(=O)N(C)C1=C(O)c2ccccc2C(=O)C1=O,39.2*,-1.4,25.0,1.4
Cc1ccccc1CSc1nc(-c2ccccc2)cc(=O)[nH]1,20.8,.,.,.
CN1CCN(c2ccc([N+](=O)[O-])cc2/C=N/NC(=O)c2ccc(F)cc2)CC1,6.8,-30.1,12.5,30.1*
Cc1c(/C=C/C(=O)c2ccc(O)cc2)cnn1C,41.9*,.,.,.
Cc1cc(-c2cccs2)n[nH]1,37.5*,.,.,.
CC(=O)NCCn1c(SCC(=O)NCCC(C)C)nc2ccccc2c1=O,60.5*,-99.3,1.9,99.3*
CCOC(=O)c1c(NC(=O)CSc2nc3ccccc3c(=O)n2-c2ccc(F)cc2)sc(C(C)=O)c1C,32.8*,.,.,.
Cc1c(NS(C)(=O)=O)c(=O)n(-c2ccccc2)n1C,55.0*,.,.,.
C[n+]1ccn(CC(=O)c2ccc(Br)cc2)c1,5.6,.,.,.
COC(=O)c1ccc(Oc2nc(C)cc(Oc3ccccc3)n2)cc1,4.9,26.9,89.5*,-26.9
O=C(NCCCO)c1ccc2[nH]c3c(c2c1)CCCC3,1.3,82.9*,-14.4,-82.9
SMILES,Measles CPE,IL1B NFkB pot,IL1B cytotox,NFkB transloc inh
CCCCN1c2ccccc2N(CCCO)c2cc(C)nnc21,4.2,8.6,-90.2,-8.6
Cc1ccc(S(=O)(=O)/N=C2/NC(=O)/C(=C/c3ccc(Br)o3)S2)cc1,24.6*,.,.,.
Cc1cc(Nc2cccc(Cl)c2)n2ncnc2n1,29.5*,.,.,.
O=C(O)c1c(F)c(F)cc2ccccc12,7.0,-6.9,-8.6,6.9
Cc1ccc(/C=C/C(=O)Nc2nnc(C)s2)o1,20.1*,.,.,.
CC1=C(C(N)=O)C(c2ccccn2)n2nc(-c3ccccc3Cl)nc2N1 (stereo not given),5.2,-35.5,-5.5,35.5*
O=C(NCC1CCCO1)NC1CCCCC1 (stereo not given),3.6,-20.3,94.0*,20.3
COc1ccc(-c2nc3ccccc3n2Cc2ccc(C)cc2)cc1,15.7,5.4,-2.8,-5.4
Cc1cccc(N2CN(Cc3ccco3)CNC2=S)c1C,12.0,.,.,.
CCOC(=O)NC(=O)CSc1nnnn1-c1ccc(Cl)cc1,41.8,13.9,-5.3,-13.9
FC(F)(F)c1nnc(-c2ccccc2)nc1Sc1ccccc1,15.9,-14.3,-28.0,14.3
COc1ccccc1C1C(C(N)=O)=C(C)Nc2nc(-c3ccccc3Cl)nn21 (stereo not given),21.1,-6.1,-7.6,6.1
O=C1CSc2ccc(C(=O)NCCC3=CCCCC3)cc2N1,4.3,-8.9,-16.0,8.9
CCOc1ccc(N2C(=O)Nc3ccccc3C2(O)C(=O)NCc2ccc3c(c2)OCO3)cc1 (stereo not given),36.2,-4.8,-7.8,4.8
